Screening data deposited in PubChem BioAssay by National Center for Advancing Translational Sciences (NCATS).
TGFb SMAD3 inh – inhibitors of TGF-b signaling. HepG2 CAGA-GFP TGF-b/SMAD3 reporter, GFP fluorescence, 18 h; TGF-beta stimulated, 500 pg/mL final. Potency, µM (highest dose often 46.1 µM), for inactives: at the top dose activity, negative = inhibition, hits mostly inhibitors. hit rate 1.2% among 410,000; also: % is scaled to controls: 0 for no effect and ±100 for the full control effect; nearly all actives have a fitted effect of over 65% in size
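Smad-responsive CAGA-GFP expression was quantified in HEPG2 cells exposed to compounds and 500 pg/mL final TGF-beta for 18 h at 37 degrees C; unstimulated wells defined full inhibition.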
KB-3-1 tox – kills parental KB-3-1 adenocarcinoma cells | KB-3-1 viability, CellTiter-Glo ATP luminescence, 72 h | Potency, µM (highest dose often 46.1 µM), most hits filed as cytotoxic | hit rate 1.4% among 400,000 | AID 1347075; also: % is scaled to controls: 0 for no effect and ±100 for the full control effect; nearly all actives have a fitted effect of over 60% in size
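Parental KB-3-1 viability, qHTS format: 72 h compound exposure, 37 °C; CellTiter-Glo; media-only wells and DMSO plates as controls; concentration-effect fits on corrected data.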
HT1080 IDH1KD tx – HT-1080 IDH1 knockdown cell toxicity (counter line). hit rate 2% among 360,000. HT-1080 IDH1 knockdown viability, ATP luminescence, 48 h. Potency, µM (doses to about 46.1 µM), inactives show top-dose activity, negative = toxicity, actives largely listed as cytotoxic;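 also: 0% = DMSO wells and -100% = cell-free medium wells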
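CellTiter-Glo luminescence after 48 h compound exposure at 37 degrees C of IDH1-knockdown HT-1080 cells in 5% FBS RPMI. %Activity scaled between DMSO wells and cell-free media wells, with curves fitted and assigned curve classes.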
HepG2 tox – kills HepG2 cells in TGF-b inhibitor counter-screen; HepG2 CAGA-GFP viability, ATP luminescence, 18 h; Potency, µM (highest dose often 46.1 µM), inactives show at the highest dose activity change, negative = cytotoxicity, usual class: cytotoxic; hit rate 0.76% among 410,000
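HepG2 CAGA-GFP cells (1000/well, DMEM with 1% FBS) received compound, then TGF-beta at 500 pg/mL final, and were incubated 18 hours at 37 degrees C. Viability was read by CellTiter-Glo luminescence. Media-only wells were set as complete cell-killing and DMSO as no toxicity.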
HT1080-NT tox – kills 2HG-producing HT-1080-NT fibrosarcoma cells. HT-1080-NT fibrosarcoma viability, CellTiter-Glo ATP luminescence, 48 h. Potency, µM (top dose mostly 46.1 µM), inactives show at the top dose activity, negative = less viability, usual class: cytotoxic. hit rate 1.6% among 360,000;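 also: NT is the 2HG producing partner of a matched IDH1 knockdown line; 0% = DMSO-treated cells and -100% = media-only wells without cells; nearly all actives have a fitted effect of over 55% in size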
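HT-1080-NT; 750 cells/well; 5% FBS RPMI; 48 h compound, 37 degrees C; CellTiter-Glo luminescence; curve fitting and curve-class assignment.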
KB-V1 MDR tox – KB-V1 MDR subline cytotoxicity. hit rate 3.4% among 400,000. AID 1347076. Potency, µM (top dose mostly 46.1 µM), actives largely listed as cytotoxic. KB-V1 MDR cells viability, CellTiter-Glo, 72 h; also: % is scaled to controls: 0 for no effect and ±100 for the full control effect; nearly all actives have a fitted effect of over 60% in size
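KB-V1 cells (P-gp-expressing MDR subline of KB-3-1) in phenol-red-free DMEM with 10% FBS were exposed to library compounds over a concentration series for 72 h at 37 degrees C. Viability read by CellTiter-Glo luminescence; concentration-effect curves fitted after normalization.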
Active calls of the source: *; [ ] = remark or other dose. Rows were chosen to be rich in hits. Some 6.6% of all compounds tested hit in one or more screens of this group. Calls follow the shape of the dose curve; as a rule, active = well fitted curve in the direction sought with a large enough effect; inconclusive = small, poorly fitted or top-dose-only effect, or another doubt; inactive = no such curve, though single readings can be large; an effect the other way counts as inactive or inconclusive. Potency is read from the fitted curve at half-maximal effect.

What do the screens show for `COc1ccccc1N1CCN(S(=O)(=O)CCNC(=O)C2CC(=O)N(c3ccccc3)C2)CC1` (stereo unspecified)?
TGFb SMAD3 inh: inconclusive; KB-3-1 tox: inactive; HT1080 IDH1KD tx: -1%; HepG2 tox: -18%; HT1080-NT tox: -1%; KB-V1 MDR tox: inactive

How did COc1ccc2c(c1OC)CN1CCc3cc4c(cc3[C@H]1C2)OCO4 do in these assays?
TGFb SMAD3 inh: inconclusive; KB-3-1 tox: inactive; HT1080 IDH1KD tx: 0%; HepG2 tox: -29%; HT1080-NT tox: 0%; KB-V1 MDR tox: inactive

How did CCCCc1nc2ccccc2c(=O)n1-c1ccccc1[N+](=O)[O-] do in these assays?
TGFb SMAD3 inh: -9%; KB-3-1 tox: inactive; HT1080 IDH1KD tx: 3%; HepG2 tox: -32%; HT1080-NT tox: 7%; KB-V1 MDR tox: inactive

How did CC(C)Cn1c(=O)oc2ccccc21 do in these assays?
TGFb SMAD3 inh: inconclusive; KB-3-1 tox: inactive; HT1080 IDH1KD tx: -3%; HepG2 tox: 6%; HT1080-NT tox: -1%; KB-V1 MDR tox: inactive

Results for C[C@H]1O[C@@H](O[C@H]2[C@@H](O)C[C@@H](O[C@H]3[C@@H](O)C[C@H](O[C@H]4CC[C@@]5(C)[C@H](CC[C@@H]6[C@@H]5CC[C@]5(C)[C@@H](C7=CC(=O)OC7)CC[C@]65O)C4)O[C@@H]3C)O[C@@H]2C)C[C@H](O)[C@@H]1O ?
TGFb SMAD3 inh: 0.32µM*; KB-3-1 tox: 0.01µM*; HepG2 tox: -49%; KB-V1 MDR tox: inconclusive

Results for CCCCCSc1cc(OC)c(CCN)cc1OC ?
TGFb SMAD3 inh: inconclusive; KB-3-1 tox: 21µM*; HT1080 IDH1KD tx: inconclusive; HepG2 tox: -101%; HT1080-NT tox: inconclusive; KB-V1 MDR tox: inconclusive

What do the screens show for `Cc1cc([N+](=O)[O-])c2ccccc2[n+]1[O-]`?
TGFb SMAD3 inh: 0.5µM*; KB-3-1 tox: 0.92µM*; HT1080 IDH1KD tx: 8.2µM*; HepG2 tox: -126%; HT1080-NT tox: 6.5µM*; KB-V1 MDR tox: 0.52µM*

What do the screens show for `Cc1cc(S(=O)(=O)NC(C)C)ccc1OCC(=O)N1CCN(Cc2ccc3c(c2)OCO3)CC1`?
TGFb SMAD3 inh: inconclusive; KB-3-1 tox: 16µM*; HT1080 IDH1KD tx: inconclusive; HepG2 tox: -32%; HT1080-NT tox: inconclusive; KB-V1 MDR tox: 2.6µM*

What do the screens show for `C[C@H]1CC[C@@H]2[C@@H](C)[C@H]3[C@H](C[C@H]4[C@@H]5CC=C6C[C@@H](O[C@@H]7O[C@H](CO)[C@H](O)[C@H](O[C@@H]8O[C@H](CO)[C@@H](O)[C@H](O)[C@H]8O)[C@H]7O[C@@H]7O[C@@H](C)[C@H](O)[C@@H](O)[C@H]7O)CC[C@]6(C)[C@H]5CC[C@]34C)N2C1`?
TGFb SMAD3 inh: inconclusive; KB-3-1 tox: inactive; HT1080 IDH1KD tx: -11%; HepG2 tox: 13µM*; HT1080-NT tox: 3%; KB-V1 MDR tox: inconclusive

Results for COc1ccc(C(c2nnnn2Cc2ccccc2)N2CCC(n3c(=O)[nH]c4ccccc43)CC2)cc1 (stereo unspecified) ?
TGFb SMAD3 inh: inconclusive; KB-3-1 tox: inconclusive; HT1080 IDH1KD tx: inconclusive; HepG2 tox: 1%; HT1080-NT tox: inconclusive; KB-V1 MDR tox: inconclusive

What do the screens show for `CSc1ccc(C(=O)C2CCCN(Cc3cccnc3)C2)cc1` (stereo unspecified)?
TGFb SMAD3 inh: 1%; KB-3-1 tox: inactive; HT1080 IDH1KD tx: -21%; HepG2 tox: 8%; HT1080-NT tox: inconclusive; KB-V1 MDR tox: inconclusive

Results for CCCCCCCSc1cc(OC)c(CCN(C)C)cc1OC ?
TGFb SMAD3 inh: inconclusive; KB-3-1 tox: inconclusive; HT1080 IDH1KD tx: -23%; HepG2 tox: -121%; HT1080-NT tox: -10%; KB-V1 MDR tox: inconclusive

What do the screens show for `COC1C(O)C(C)OC(OC2C(Oc3cccc4c(O)c5c(=O)oc6ccc(C)c7c(=O)oc(c34)c5c67)OC(C)C(O)C2O)C1O` (stereo unspecified)?
TGFb SMAD3 inh: 3%; KB-3-1 tox: 15µM*; HT1080 IDH1KD tx: inconclusive; HepG2 tox: 6%; HT1080-NT tox: inconclusive; KB-V1 MDR tox: inactive

Results for Cc1cccc(CN2C(=O)CN=C(c3ccccc3)c3cc(Cl)ccc32)c1 ?
TGFb SMAD3 inh: 16µM*; HepG2 tox: -41%

Results for O=C(CN1CCN(S(=O)(=O)c2cc(Br)ccc2Br)CC1)NCc1ccccc1Cl ?
TGFb SMAD3 inh: inconclusive; KB-3-1 tox: inactive; HT1080 IDH1KD tx: -25%; HepG2 tox: -20%; HT1080-NT tox: -9%; KB-V1 MDR tox: 3.7µM*

How did CN(C)c1ccc(/C=C/C=C2/C(=O)NC(=O)N(c3ccccc3)C2=O)cc1 do in these assays?
TGFb SMAD3 inh: -13%; KB-3-1 tox: inactive; HT1080 IDH1KD tx: 6.5µM*; HepG2 tox: 4%; HT1080-NT tox: 4.6µM*; KB-V1 MDR tox: inconclusive

How did Oc1c(C(Nc2cccnc2)c2ccccc2F)ccc2cccnc12 (stereo unspecified) do in these assays?
TGFb SMAD3 inh: inconclusive; KB-3-1 tox: inactive; HepG2 tox: -10%; KB-V1 MDR tox: inactive

What do the screens show for `CCOC(=O)[C@]12Cc3cc4c(cc3[C@H]1N(Cc1ccccc1)C(=O)c1ccccc12)OCO4`?
TGFb SMAD3 inh: inconclusive; KB-3-1 tox: inconclusive; HT1080 IDH1KD tx: -14%; HepG2 tox: -10%; HT1080-NT tox: -5%; KB-V1 MDR tox: inconclusive

How did O=C(COc1ccc(Cl)cc1)N(c1ccccc1Cl)C1CN2CCC1CC2 (stereo unspecified) do in these assays?
TGFb SMAD3 inh: inconclusive; KB-3-1 tox: inconclusive; HT1080 IDH1KD tx: 16µM*; HepG2 tox: -20%; HT1080-NT tox: inconclusive; KB-V1 MDR tox: inconclusive

Results for Cc1cc(OCC(=O)O)c2c3c(c(=O)oc2c1)CCCC3 ?
TGFb SMAD3 inh: -4%; KB-3-1 tox: inactive; HT1080 IDH1KD tx: -7%; HepG2 tox: -1%; HT1080-NT tox: -1%; KB-V1 MDR tox: inactive

What do the screens show for `CCc1ccc(NC(=O)Cn2c(=O)oc3cc(S(=O)(=O)N4CCCCCC4)ccc32)cc1`?
HepG2 tox: -42%

Results for Cc1ccc(Cn2nc(C)c(C=O)c2Cl)cc1 ?
TGFb SMAD3 inh: -23%; KB-3-1 tox: inactive; HT1080 IDH1KD tx: -7%; HepG2 tox: 3%; HT1080-NT tox: -3%; KB-V1 MDR tox: inconclusive

What do the screens show for `CN1C(=O)c2ccccc2Sc2ccc(NC(=O)N3CCN(c4ccccc4)CC3)cc21`?
TGFb SMAD3 inh: inconclusive; KB-3-1 tox: inconclusive; HepG2 tox: -21%; KB-V1 MDR tox: inconclusive

How did O=c1c2ccccc2nc(-c2ccccc2)n1-n1cccc1 do in these assays?
TGFb SMAD3 inh: -10%; KB-3-1 tox: inactive; HT1080 IDH1KD tx: 2%; HepG2 tox: -3%; HT1080-NT tox: 7%; KB-V1 MDR tox: inactive

Results for CCCC[C@@H](C)C[C@@H](C)C(=O)N(C)[C@@H](CC(C)C)C(=O)N[C@H](C(=O)N(C)[C@H](C(=O)N1C[C@@H](O)C[C@H]1C(=O)N1C(=O)C=C[C@@H]1C)C(C)C)C(C)OC(C)=O (stereo partly specified) ?
TGFb SMAD3 inh: inconclusive; KB-3-1 tox: inactive; HT1080 IDH1KD tx: 0.12µM*; HepG2 tox: -113%; HT1080-NT tox: 0.029µM*; KB-V1 MDR tox: inactive
